Source: PubChem BioAssay
CHX counter: affects cycloheximide protein synthesis inhibition readout, counter-screen | cell reporter, cycloheximide protein synthesis inhibition counterscreen | max response, % | hit rate 12% among 300,000; in the data active = max response mostly above about 13%, no sharp cut-off; inactive = mostly below about 14%; also: read at 38.3 µM for the half of the compounds with a filed dose; 0% is about no effect
Shiga inhibitor: inhibitors of Shiga toxin in Vero cells | inhibition, % at 38.7 µM | AID 2315 | Vero cells, Shiga toxin protein synthesis inhibition reporter | hit rate 9.2% among 290,000; in the data active = inhibition mostly above about 28%, no sharp cut-off; inactive = mostly below about 43%; also: 0% is about no effect
Pf growth 48h: inhibits P. falciparum growth in the first generation, 48 h; P. falciparum luciferase growth in erythrocytes, 48 h; Potency, µM (top dose mostly 28.7 µM), for the others: at the top dose activity change, negative = inhibition, hits mostly inhibitors; hit rate 5.9% among 310,000; also: potency is read from the fitted curve at half-maximal effect; % is scaled to controls: 0 for no effect and ±100 for the full control effect
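Erythrocytes infected with P. falciparum carrying an integrated firefly luciferase reporter (2% hematocrit, 0.1% parasitemia final) were exposed to compounds in RPMI 1640 with 0.5% Albumax at 37 C, 5% CO2. Growth inhibition was scored as reduced luminescence.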
Pf growth 96h: P. falciparum growth inhibition at 96 hour, primary screen for plastid delayed-death inhibitors | Potency, µM (titrated, usually from 28.7 µM), for the others: at the top dose activity change, negative = inhibition, most hits filed as inhibitors | P. falciparum luciferase reporter growth, 96 h | hit rate 6.9% among 320,000; also: potency is read from the fitted curve at half-maximal effect; % is scaled to controls: 0 for no effect and ±100 for the full control effect
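Infected RBCs, 2% Hct / 0.05% parasitemia final; luciferase-reporter P. falciparum; cpd 96 h, 37 C, 5% CO2; luciferase detection reagent; luminescence.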
* = called active by the depositor; [ ] = another dose, or the depositor's remark. Compounds with a hit are over-represented: about 21% of the library has one in this group of screens. Unless noted, calls follow the shape of the dose curve; as a rule, active = well fitted inhibition curve with a large enough effect; inconclusive = small, poorly fitted or top-dose-only effect, or another doubt; inactive = no such curve, though single readings can be large or run the other way.

`CCCSc1nnc(Nc2ccccc2C)s1` gave CHX counter 62*, Shiga inhibitor 63*, Pf growth 48h 58% and Pf growth 96h 101%.
`CCOc1ccc(N(CC(=O)N2CCCCC2)S(=O)(=O)c2ccc(Cl)cc2)cc1` gave CHX counter -7, Shiga inhibitor 21, Pf growth 48h inconclusive and Pf growth 96h -16%.
For COc1ccc(N(CC(=O)Nc2ccc3c(c2)OCCO3)S(C)(=O)=O)c(OC)c1 the results were CHX counter 34*, Shiga inhibitor 76*, Pf growth 48h 32% and Pf growth 96h 3%[5.75 µM].
`O=C(Nc1cccc(O)c1)c1cnn2cccnc12` gave CHX counter 40*, Shiga inhibitor 101* and Pf growth 96h -6%.
Screening S=C1NC[C@H](Cc2ccccc2)N1CCCCC1CCCCC1 returned CHX counter 11*, Shiga inhibitor 42*, Pf growth 48h inconclusive and Pf growth 96h inconclusive.
`O=C1c2ccccc2C2(c3ccccc3)N1CCN2C(=O)C(Cl)(Cl)Cl` (stereo unspecified) gave CHX counter -5, Shiga inhibitor 30 and Pf growth 96h 0.83µM*.
For COc1cccc(C2/C(=C(\O)c3ccc4c(c3)OCCO4)C(=O)C(=O)N2CCCN2CCOCC2)c1OC (stereo unspecified) the results were CHX counter -2, Shiga inhibitor -4, Pf growth 48h -2% and Pf growth 96h -16%.
`Cc1cnc(C(=O)OCc2ccc(C#N)cc2)cn1` gave CHX counter -6, Shiga inhibitor -3, Pf growth 48h 9% and Pf growth 96h 42%.
For CCN1CCN(Cc2ccc(NC(=O)c3cc(NC(=O)c4ccno4)cc(OC)c3)cc2C(F)(F)F)CC1 the results were CHX counter -8, Shiga inhibitor -10, Pf growth 48h inconclusive and Pf growth 96h 0.83µM*.
`CCCc1ncc(C(O)c2cccc(OC)c2)n1C` (stereo unspecified) gave CHX counter -2, Shiga inhibitor 14, Pf growth 48h 1% and Pf growth 96h 41%.
Screening CCCOC1CCCN(C(=O)c2ccc(OC3CCN(C(=O)COC)CC3)cc2)C1 (stereo unspecified) returned CHX counter 8, Shiga inhibitor 43, Pf growth 48h 9% and Pf growth 96h inconclusive.
For CSc1nc2ccc(S(=O)(=O)N3CCOCC3)cc2s1 the results were CHX counter -2, Shiga inhibitor 21, Pf growth 48h -5% and Pf growth 96h inconclusive.
`CCOc1cc(C(=O)Nc2ccncc2)cc(OCC)c1OCC` gave CHX counter -2, Shiga inhibitor -19, Pf growth 48h 5.2µM* and Pf growth 96h inconclusive.
`CC(C)OC(=O)C(C(=O)C(F)(F)F)c1cc(NS(=O)(=O)c2ccc3ccccc3c2)c2ccccc2c1O` (stereo unspecified) gave CHX counter 0, Shiga inhibitor 11, Pf growth 48h 9.3µM* and Pf growth 96h 3.3µM*.
Screening CC(=O)Nc1ccc(OC/C=C(\C)Cl)cc1 returned CHX counter 17*, Shiga inhibitor 31, Pf growth 48h 0% and Pf growth 96h -16%.
For CN=C(C)/C(C(=O)OC)=C(/O)c1c(F)cccc1F the results were CHX counter 1, Shiga inhibitor -3, Pf growth 48h -5% and Pf growth 96h -6%.
O=C1CCN(CCCc2ccccc2)CCN1[C@H](CO)Cc1ccccc1 was read as CHX counter -2, Shiga inhibitor 11, Pf growth 48h 8% and Pf growth 96h -24%.
O=C(COc1cc(Cl)c(Cl)cc1Cl)Nn1cnnc1 was read as CHX counter -1, Shiga inhibitor -13, Pf growth 48h 1% and Pf growth 96h 42%.
For O=C(N/C(=C\c1cccs1)C(=O)N1CCOCC1)c1cccs1 the results were CHX counter -1, Shiga inhibitor 11, Pf growth 48h 51% and Pf growth 96h 39%.
Screening Cc1ccc(C#N)c(SCc2nnc(-c3ccc(Cl)cc3)o2)n1 returned CHX counter 78*, Shiga inhibitor 128*, Pf growth 48h -79% and Pf growth 96h 22%.
For Cc1cc(C)cc(NC(=O)CS(=O)(=O)c2cccc3nsnc23)c1 the results were CHX counter -2, Shiga inhibitor -8, Pf growth 48h 9% and Pf growth 96h 1%.
Cc1nc2cc3ccccc3cc2c(=O)[nH]1 was read as CHX counter 31*, Shiga inhibitor 46* and Pf growth 96h 37%.
For O=C(/C=C/c1ccc(F)cc1)N1CCN(c2ncccn2)CC1 the results were CHX counter 24*, Shiga inhibitor 71*, Pf growth 48h -6% and Pf growth 96h -15%.
Screening Cc1cc(=O)oc2ccc(OCC(=O)NCc3ccco3)cc12 returned CHX counter 9, Shiga inhibitor -15 and Pf growth 96h 59%.
